Bioassay records: PubChem, several laboratories
The list is not random: actives were taken first. Their share in the collection is about 0.72%.
PolyA inh = inhibitors of polyadenylation in S. cerevisiae; activity score, % at 12 µM; actives 0.02% (n = 300,000); AID 1875; S. cerevisiae SKY197-pL101 polyadenylation reporter, beta-gal luminescence; efflux-impaired pdr1/pdr3 knockout yeast; score 100 = 6 SD above DMSO;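 active means lowest replicate activity score at least 50, where 100 means six control SD above control mean; inconclusive means lowest score under 50 but half or more replicates reach 50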;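 further: yeast exposed to compound for 9 h at 30 °C; higher score means more reporter readthrough which indicates perturbed polyadenylation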
PKA-R1A act = PKA-R1A complex activation; P00514+P68181; PKA-R1A dissociation, Cy5-IP20 fluorescence polarization; scaled: DMSO 0%, 113 µM cGMP 100%; activation, % at 11.4 µM; actives 0.083% (n = 340,000); AID 504707;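 active means percent activation above the mean of all tested compounds plus 3 SD, cut at about 19% in these data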;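 further: higher means more PKAc released from R1A so a rise in polarization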
Neddylation inh = cullin neddylation inhibition | P61081+Q13564 | TR-FRET cullin neddylation, biochemical | calls only at 25 µM | actives 0.58% (n = 360,000); in the data active means inhibition above about 36%
Target sequence (P61081 whole entry, looked up): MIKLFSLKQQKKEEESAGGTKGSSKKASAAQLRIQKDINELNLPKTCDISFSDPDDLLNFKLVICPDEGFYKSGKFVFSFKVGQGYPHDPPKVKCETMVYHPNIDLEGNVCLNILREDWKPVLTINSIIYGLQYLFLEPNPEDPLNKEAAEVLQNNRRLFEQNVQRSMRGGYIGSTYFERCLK
Target sequence (Q13564 whole entry, looked up): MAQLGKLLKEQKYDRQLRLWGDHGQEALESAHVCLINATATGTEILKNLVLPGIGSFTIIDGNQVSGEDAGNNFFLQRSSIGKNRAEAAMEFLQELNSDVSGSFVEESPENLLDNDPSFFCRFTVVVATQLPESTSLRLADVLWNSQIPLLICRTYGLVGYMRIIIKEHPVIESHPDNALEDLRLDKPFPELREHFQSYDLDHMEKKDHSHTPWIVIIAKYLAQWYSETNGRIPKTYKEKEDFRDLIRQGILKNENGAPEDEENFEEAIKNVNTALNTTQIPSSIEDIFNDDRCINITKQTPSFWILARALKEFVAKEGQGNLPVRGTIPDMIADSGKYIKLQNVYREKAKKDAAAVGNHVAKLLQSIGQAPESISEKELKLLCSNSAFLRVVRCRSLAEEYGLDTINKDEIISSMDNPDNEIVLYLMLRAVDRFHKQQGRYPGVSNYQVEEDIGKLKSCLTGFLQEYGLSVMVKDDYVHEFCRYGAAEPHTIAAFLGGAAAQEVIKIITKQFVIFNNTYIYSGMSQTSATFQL
PKA-R2B activ = activators of human PKA-R2B complex; actives 0.079% (n = 340,000); PKA-R2B holoenzyme dissociation, Cy5-IP20 fluorescence polarization; R2B truncated from residue 108, S112A mutant; 0% DMSO only, 100% 113 µM cGMP; activation, % at 11.4 µM; AID 504700;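 active means activation above a cutoff set at the mean over all compounds plus 3 SD, cut at about 18% in these data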;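 further: higher means more holoenzyme dissociation and a rise in polarization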
Neddyl conf = cullin neddylation inhibition, confirmation; shares compounds with Neddylation inh; TR-FRET cullin neddylation biochemical assay; calls only at 25 µM; actives 13% (n = 1,800); in the data active means inhibition above about 40%;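 further: neddylation substrate is the cullin 1 ring ligase complex with SKP2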
Calls only; 0 = inactive; ? = inconclusive; - = no result shown; + = active, no number.

SMILES	PolyA inh	PKA-R1A act	Neddylation inh	PKA-R2B activ	Neddyl conf
COc1ccc(NC(=O)N2CCCCCC2)cc1OC	0	0	0	0	-
O=C(Nc1ccc(-c2cn3ccccc3n2)cc1)c1ccc(Cl)cc1	0	0	0	0	-
N#Cc1nc(-c2ccco2)oc1NCc1ccccc1Cl	0	-	+	-	0
CCOC(=O)C1CCN(c2cc3c(cc2NC(=O)c2ccccc2Cl)n(C)c(=O)n3C)CC1	0	0	-	0	-
CCCCCNC(=O)C(c1ccc(-c2ccccc2)cc1)n1c(=O)c(-c2ccccc2)nc2ccccc21 (stereo not given)	-	-	0	-	-
Cc1nnc2ccc(-c3ccc(NS(=O)(=O)c4ccc(Cl)s4)cc3)nn12	-	0	+	0	-
CCOC(=O)N1CCN(C(=O)c2ccc3nc(-c4ccccc4)c(-c4ccccc4)nc3c2)CC1	0	0	+	0	0
NC(=O)CC(NC(=O)c1ccccc1)c1ccc(N2CCC(Cc3ccccc3)CC2)c([N+](=O)[O-])c1 (stereo not given)	0	0	0	0	-
O=c1oc2ccccc2cc1-c1nnc(NCc2ccco2)s1	0	0	+	0	0
CC(=O)c1ccc(-c2ccc(C(=O)N3CCC(C(N)=O)CC3)o2)cc1	0	0	+	0	-
CC1(C(=O)O)CCCN(C(=O)c2ccc3c(c2)C(C)(C)CCC3(C)C)C1 (stereo not given)	-	-	0	-	-
O=S1(=O)CCN(CCc2ccccc2)CC1	-	0	0	0	-
CCOC(=O)c1ccc(S(=O)(=O)NNc2ccc(C(F)(F)F)cn2)cc1	-	0	0	0	-
CCn1cc(C(=O)O)c(=O)c2cc(F)c(N3CCN(C(=O)Nc4ccccc4)CC3)cc21	0	0	+	0	0
COC(=O)c1cccc(CN2C(=O)SC(Nc3ccccc3)C2=O)c1 (stereo not given)	0	0	+	0	0
Fc1cc2[nH]c(=S)[nH]c2cc1Cl	0	0	+	0	0
Cc1cc(C)c(C(=O)N(CCN(C)C)CC2CCCN(Cc3ccccc3F)C2)o1 (stereo not given)	0	0	0	0	-
COc1ccc(-c2cc(CCC(=O)N3CCN(c4cc(C)ccc4C)CC3)on2)cc1	-	0	0	0	-
CCSC1=N/C(=C\c2ccccc2)C(=O)N1c1ccc(OC)cc1	0	0	-	0	-
Cn1c(=O)c2nc(-c3ccccc3)c(-c3ccccc3)nc2n(C)c1=O	0	0	+	0	0
O=C(COc1coc(CN2CCc3ccccc3C2)cc1=O)Nc1cccc(Cl)c1	0	0	0	0	-
O=C(O)c1ccc2c(=O)n3c(nc2c1)/C(=C/c1ccc(C(F)(F)F)cc1)CC3	0	0	+	0	+
N#Cc1cc2c(=O)n3ccccc3nc2n(CCCn2ccnc2)c1=N	0	0	+	0	0
Cc1cccc(NC2SC(=O)N(CC(=O)O)C2=O)c1 (stereo not given)	0	0	0	0	-
O=C(NCCO)c1ccc2c3n(nc2c1)-c1ccc(Cl)cc1CO3	0	0	0	0	-
SMILES	PolyA inh	PKA-R1A act	Neddylation inh	PKA-R2B activ	Neddyl conf
COc1ccc(-c2noc(CN(C)C(=O)c3ccc4c(c3)OCO4)n2)cc1OC	0	0	0	0	-
Cc1ccc(C(C(=O)NC(C)(C)C)N(Cc2cccnc2)C(=O)C(=O)NC2CCCCC2)o1 (stereo not given)	0	0	0	0	-
CCOc1cc(NC(=O)C2CC2)c(OCC)cc1NC(=O)c1ccccc1OCC	0	0	+	0	-
C/C1=C\CCC2C(/C=C(\C)CC1)OC(=O)C2CN1CCCCC1 (stereo not given)	0	0	0	0	-
Cc1csc(NC(=O)NCC2CCCC(CNC(=O)Nc3nc(C)cs3)C2)n1 (stereo not given)	0	0	0	0	-
Nc1nnc(-c2cc3ccccc3oc2=O)s1	0	0	+	0	+
CCOC(=O)C1CCN(C(=O)c2cc3ccc(OC)cc3[nH]2)CC1	0	0	0	0	-
N#Cc1nc(-c2ccco2)oc1NCc1ccco1	0	0	-	0	-
CC(C)c1ccccc1OCC(=O)Nc1cc(S(=O)(=O)N2CCOCC2)ccc1N1CCCC1	0	0	0	0	-
Cc1ccccc1NS(=O)(=O)c1ccc(OCC(=O)NCc2ccco2)cc1	0	0	0	0	-
COC(=O)c1cc(NCc2ccccc2F)ccc1N1CCOCC1	-	0	0	0	-
Cc1ccc2nc(-c3ccc4c(c3)OCCO4)cc(C(=O)O)c2c1	0	0	+	0	-
COc1cc2c(C#CCO)c(-c3ccc(C#N)cc3)oc(=O)c2cc1OC	-	0	+	0	+
COc1ccccc1CC(=O)Nc1ccc(O)cc1C(=O)O	0	0	+	0	-
CC(=O)c1cc2c(cc1NS(=O)(=O)c1ccccc1F)OCO2	0	0	0	0	-
CCCCc1c(-c2ccc(F)cc2)ncn1CCc1ccccc1OC	-	-	0	-	-
Cc1ccc(C(=O)N/N=C/c2ccc(N3CCOCC3)cc2)c(C)c1	0	0	+	0	0
COc1ccc(-c2cc(C(F)(F)F)n3nc(C(=O)N4CCCCC4)cc3n2)cc1OC	0	0	+	0	0
CCc1cc(-c2ccc3c(c2)COc2c4ccccc4nn2-3)on1	0	0	+	0	0
COc1cc(C(=O)N(CCN(C)C)CC2CCCN(Cc3ccccc3F)C2)ccc1C (stereo not given)	0	0	0	0	-
CC(=O)c1ccc2c(c1)c(C#N)c1ccccc1[n+]2[O-]	0	0	+	0	+
CCOC(=O)C1CCN(c2cc3c(cc2NC(=O)c2ccccc2OCC)n(C)c(=O)n3C)CC1	0	0	+	0	0
CN(Cc1nccs1)C(=O)c1cc(COc2cccc3cnccc23)on1	0	0	+	0	-
CCCC[n+]1ccn(-c2nc3ccccc3nc2[N-]S(=O)(=O)c2ccc(Br)cc2)c1	0	0	0	0	-
COc1ccc2[nH]c(C(=O)O)c(NS(=O)(=O)c3ccc(C)c(C)c3)c2c1	0	0	+	0	0
SMILES	PolyA inh	PKA-R1A act	Neddylation inh	PKA-R2B activ	Neddyl conf
Cc1ccc(NS(=O)(=O)c2cccc(C(=O)N/N=C/c3ccc4c(c3)OCCO4)c2)c(C)c1	0	0	+	0	0
Cc1ccn2c(=O)c(C(=O)NC3CCCCC3C)c(O)nc2c1 (stereo not given)	0	0	+	0	0
O=C(O)c1ccc2c(=O)n3c(nc2c1)/C(=C/c1ccc(Cl)cc1Cl)CC3	0	0	-	0	-
O=C(NC1CCCCC1)C(c1ccncc1)n1c(=O)c(-c2ccccc2)nc2ccccc21 (stereo not given)	-	-	+	-	+
COc1ccc(CO[C@@H]2O[C@H](CO)[C@@H](O)[C@H](O)[C@H]2NC(C)=O)cc1OC	0	0	0	0	-
CNC(=S)Nc1cccc(C(=O)OC)c1	0	-	0	-	-
COc1ccccc1C=NNC(=O)C(=O)NN=Cc1ccccc1OC	-	0	+	0	0
